Assay results from PubChem BioAssay AID602248 (The Scripps Research Institute Molecular Screening Center, 2012).
Hit rate of the full screen: of about 360,000 compounds, about 1,700 (0.47%) were called active. The list comes from a sample in which actives are over-represented; it also holds similar structures and randomly drawn compounds. Unmarked numbers belong to inactive results. Cut-off read from the data, not from the text of the source: active = activation above about 15%; inactive = the rest.

Experiment: counter-screen for M1 agonists: effect in parental CHO-K1 cells (AID 602248);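 note: untransfected CHO-K1 host cells lacking M1 receptor as counterscreen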
Conditions: Fluo-8 calcium fluorescence, at 3 µM, active compounds read high, scaled to maximal ATP response, vehicle zero

SMILES	activation
Cc1ccc(S(=O)(=O)n2cccc2CO)cc1	-0.4%
COc1ccc(S(=O)(=O)NNC(=O)Nc2ccc(C)cc2)c(OC)c1	0.08%
CC(Oc1ccc2ccccc2c1)C(=O)NNC(=S)NC(=O)c1ccco1 (configuration not stated)	33.6% (active)
O=C(O)c1cc(Cl)c(Cl)cc1C(=O)Nc1cccc2ncccc12	20.9% (active)
O=C(OCc1ccccc1)N1CCC2CC1c1ccc(-c3ccc4c(c3)OCO4)cc12 (configuration not stated)	1.17%
NC(=O)c1ccc(NC(=O)COC(=O)c2c3c(nc4ccccc24)/C(=C\c2ccc4c(c2)OCO4)CCC3)cc1	28.9% (active)
C=C(C)CSc1nnc(-c2ccc(C)cc2)n1N	0.17%
O=C(CCc1ccccc1)Nc1nn[nH]n1	1.57%
C=CC(=O)OCCOCCOCCOCCOC(=O)C=C	0.44%
CC(C)(c1ccccc1)c1ccc(OCCN2CCCC2)cc1	1.86%
Cc1ccccc1N/C(SCc1ccc(Cl)cc1)=C(/C#N)C(N)=O	0.43%
COC(=O)c1ccc(SCc2ccccc2)nc1	-0.21%
O=S(=O)(Nc1ccccc1)c1ccc(NS(=O)(=O)c2cccs2)cc1	1.02%
Cc1ccc(NC(=O)CC2S/C(=N/N=C3\CCCc4ccccc43)NC2=O)cc1 (configuration not stated)	12.4%
COc1cccc(CNc2nc(NCc3cccs3)nc3ccsc23)c1	24.7% (active)
CCCOCC(O)CC(CC)C(=O)NNC(=S)Nc1ccccc1 (configuration not stated)	0.03%
CC(C)NC(=O)C1(C)CCCCN1Cc1cccc(C(F)(F)F)c1 (configuration not stated)	-0.34%
CCOC(=O)c1ccc(N=C2SC(C(=O)NC)CC(=O)N2CCc2ccccc2)cc1 (configuration not stated)	0.37%
COc1ccccc1S(=O)(=O)c1c(C)cc(C)[nH]c1=O	0.65%
Cc1ccc(S(=O)(=O)N(C)c2ccc(OCC(=O)NC3=NCCS3)cc2)cc1	22.6% (active)
CC(C)(C)C(=O)NNC(=O)c1ccc(Oc2cc(Cl)cc(Cl)c2)o1	0.25%
O=C(Nc1ccc(Cl)cc1)Nc1ccc(Oc2cccnc2)nc1	15.9% (active)
Cc1ccc(C(=O)N/C(=C/c2ccco2)C(=O)NCCc2c[nH]c3ccccc23)cc1C	1.71%

SMILES	activation
CCCCC(=O)NNC(=S)NC(=O)C(c1ccccc1)c1ccccc1	86% (active)
COc1cc(OC)cc(C(=O)NNC(=O)CCOc2ccccc2OC)c1	0.49%
Cc1cc(OCC(=O)NC2CCN(C)CC2)ccc1[N+](=O)[O-]	23.7% (active)
Cc1ccc(-c2cccc([C@H]3[C@@H]4C=CC[C@@H](C)[C@@H]4C(=O)N3Cc3ccccc3)c2)cc1	0.28%
CCC(C)c1ccccc1N1CC(C(=O)N2CCN(S(=O)(=O)c3ccc(F)cc3)CC2)CC1=O (configuration not stated)	1.26%
O=C(Nc1cc(S(=O)(=O)N2CCCCC2)ccc1Cl)C1COc2ccccc2O1 (configuration not stated)	3.15%
CN(C)c1ccc(/C=N/NC(=O)c2ccc(Cn3cc(Br)cn3)o2)cc1	0.99%
CCOc1ccccc1NC(=S)NC(=O)CCc1ccccc1	-0.34%
COc1cc(C(=O)OCc2cc(=O)n3ccsc3n2)ccc1OC(C)C	1.63%
COc1ccc(OCC(O)CNC(=O)Nc2ccc(Cl)cc2)cc1 (configuration not stated)	1.9%
COCCCNC(=S)NC(=O)c1ccc([N+](=O)[O-])cc1	0.19%
Cc1nc(Cl)c(C#N)c2c1CCCC2	0.61%
COc1cc(NC(=O)COC(=O)CSc2ccc3ccccc3c2)c(C)cc1[N+](=O)[O-]	5.21%
NS(=O)(=O)c1ccc(NC(=O)COC(=O)c2c3c(nc4ccccc24)/C(=C\c2ccc4c(c2)OCO4)CCC3)cc1	17.2% (active)
CC(=O)Nc1ccc(NC(=S)NC(=O)c2ccc([N+](=O)[O-])c(C)c2)cc1	1.35%
CC1CCc2[nH]c3ccc(C(=O)N(C)CC(=O)Nc4cccc(F)c4)cc3c2C1 (configuration not stated)	2.26%
O=C(COC(=O)c1cncc(Br)c1)Nc1ccc(S(=O)(=O)N2CCOCC2)cc1	0.85%
CC(C)NC(=O)c1ccc(Sc2ccccc2)c([N+](=O)[O-])c1	-0.3%
Cc1ccc(S(=O)(=O)N2CCCC(C(=O)N3CCN(C)CC3)C2)cc1 (configuration not stated)	1.9%
Cn1c2c(c(=O)n(C)c1=O)C(c1cccc([N+](=O)[O-])c1)Nc1ccccc1O2 (configuration not stated)	0.17%
COc1ccc(C(C)NC(=O)C23CC4CC(CC(C4)C2)C3)cc1 (configuration not stated)	-0.13%
Cc1nn(CCOc2ccccc2)c(=O)n1-c1ccccc1F	0.58%
CC(=O)c1c(C)[nH]c(C(=O)COC(=O)CCOc2ccc(C)cc2)c1C	7.01%

SMILES	activation
OCC[C@H]1C[C@H](O)[C@@H](O)[C@]2(Cc3ccccc3CO2)O1	0.07%
O=C(Nc1ncc([N+](=O)[O-])s1)C1COc2ccccc2O1 (configuration not stated)	15.9% (active)
CCOC(=O)[C@]12CCC=C1N(Cc1cccc3ccccc13)C(=O)[C@H](CC(=O)NCc1cccc(C(F)(F)F)c1)C2	0.16%
C[C@@H](O)c1nc2ccccc2n1N	6.47%
CN(CCO)C(=O)c1nc[nH]c1C(=O)N(C)Cc1ccccc1	0.53%
C(=N/N1CCN(c2ccccc2)CC1)/c1cccs1	0.31%
Fc1ccccc1CNC(=S)Nc1ccc(Cl)cc1	11.3%
CCCc1nc(-c2ccccc2O)n(-c2ccccc2)n1	-0.09%
NC(=O)C1=C[C@@H](c2csc3ccccc23)C[C@@H](OCc2ccc(CO)cc2)O1	5.09%
CCCC(C)C(=O)Nc1ccc(NC(C)=O)cc1 (configuration not stated)	-0.01%
CC1C(=O)C(C)C(c2ccc(O)cc2)NC1c1ccc(O)cc1 (configuration not stated)	4.02%
O=C(CSc1ccc(-c2ccco2)nn1)Nc1cccc(F)c1	16.7% (active)
Cn1c(SCC(=O)N2CCOCC2)nnc1-c1ccc2ncccc2c1	0.63%
COc1cccc(CNC(=O)CN(C)S(=O)(=O)c2ccc3c(c2)c(=O)n(C)c(=O)n3C)c1	1.02%
CS(=O)(=O)/C(C#N)=C/c1cccn1S(=O)(=O)c1ccc([N+](=O)[O-])cc1	0.19%
COc1ccc(C(=O)NC(=S)NNC(=O)CCc2ccccc2)cc1	21.1% (active)
COc1cc(OC)cc(C(=O)OCC(=O)Nc2sccc2C(N)=O)c1	9.07%
Cc1ccc(Cn2c(C)c(C(=O)NCc3ccccc3C(F)(F)F)sc2=O)cc1	0.82%
O=C(Nc1ccc2ccccc2c1)/C(=C\c1ccc2c(c1)OCO2)NC(=O)c1ccco1	1.3%
O=S1(=O)CCOC[C@H](CC2CCCCC2)N1Cc1ccc(F)cc1	-0.24%
Cc1cccc(C2c3[nH]c4ccccc4c3CCN2C(=O)c2cc(-c3cccn3C)n[nH]2)n1 (configuration not stated)	0.16%
OC(CNCCc1ccc(Cl)cc1Cl)COc1ccccc1 (configuration not stated)	16.2% (active)
CC(C)S(=O)(=O)c1csc(NC(=O)Nc2ccc(Cl)cc2)c1Cl	16% (active)

SMILES	activation
CC(=O)N1CCN(c2ccc(NCc3ccc(C(C)C)cc3)cc2)CC1	-0.13%
COc1c(N2CCN(C(=S)Nc3ccccc3F)C(C)C2)c(F)cc2c(=O)c(C(=O)O)cn(C3CC3)c12 (configuration not stated)	0.37%
Cc1ccc(N)cc1-n1c(C)ccc1C	0.3%
CCSCc1nc(N)nc(NCCc2ccccc2)n1	15.5% (active)
CCOC(=O)[C@H]1[C@H]2COc3ccc(Cl)cc3[C@@H]2N2C(=O)c3cc(C)ccc3NC(=O)[C@@]12C	-0.51%
O=C(CSc1nncn1-c1cccnc1)N1CCOCC1	0.39%
COC(=O)c1cc(C(=O)OCC(=O)Nc2cc(C)on2)cc([N+](=O)[O-])c1	0.23%
CCOc1ccc(C(=O)NC2CCN(S(=O)(=O)CC)CC2)cc1	0.96%
CN(c1ccc(OCC(=O)NC2=NCCS2)cc1)S(=O)(=O)c1ccc(F)cc1	6.36%
Cc1ccc(C)c2c1cc(C)c1nnc(SCC(=O)Nc3cccc(C(=O)O)c3)n12	1.47%
COc1ccc(NC(=O)c2sc(N3CCOCC3)nc2-c2ccccc2)c(OC)c1	1.26%
O=C(O)CCCC(=O)Nc1ccc(Oc2cccc(C(F)(F)F)c2)nc1	0.38%
CC(=O)Nc1c(-c2ccc(C)cc2)nc2ccc(Cl)cn12	-0.07%
COc1ccc(CSc2nnnn2-c2ccc(O)cc2)cc1F	7.29%
CCOC(=O)C(C)Sc1nnc(CSc2nc3nc(C)cc(C)n3n2)o1 (configuration not stated)	1.72%
O=C(Oc1ccc2c(c1)CCC2)N1CCOCC1	1.59%
Clc1ccc(CSc2nnc([C@@H]3CCCN3)o2)cc1	0.78%
COc1ccc(-c2n[nH]c(C)c2-c2ccccc2OC)c(O)c1	15.4% (active)
COc1cc(OC)c(S(=O)(=O)Nc2ccccc2C(=O)O)cc1S(=O)(=O)Nc1ccccc1C(=O)O	15.1% (active)
CC(NC(=S)Nc1ccc(S(N)(=O)=O)cc1)c1ccc2c(c1)OCO2 (configuration not stated)	0.36%
COc1cccc(CNc2nc(NCc3ccccc3OC)nc3ccsc23)c1	8.82%
C=CCSc1nsc(NC(=O)Nc2cccc(C(C)=O)c2)n1	15.8% (active)
COc1ccc(CCNC(=O)CSc2nnc3ccc(-c4ccncc4)nn23)cc1	0.28%
